Reference: PubChem BioAssay (EPA / NIEHS)
Values joined by “and” are separate entries in the source; they are usually repeats but may differ in a detail not shown here. Identical values can stand only once. Some structures have more than one record in an assay (separate samples or runs), and their calls can disagree. Active and inactive are the calls of the source. How the source made its calls: active means hit-call score of the fitted dose curve at least 0.9, where 1 is the maximum; inactive means score below 0.9.

Columns and labels:
[1] = read-out: Urokinase-type plasminogen activator receptor (uPAR), PLAUR (gene 5329); test: BSK_4H_uPAR: BioMAP Diversity Plus: 4H Assay for Urokinase-type plasminogen activator receptor (uPAR) Biomarker Activity (AID 2283030); settings: primary human endothelial cells (HUVEC); actives raise or lower the signal
Procedure, shortened: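 Cell-surface uPAR ELISA signal, measured 24 h after dosing human umbilical vein endothelial cells, was analyzed with bidirectional fitting relative to DMSO. Parallel SRB staining of total protein tracked overt cytotoxicity.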

[2] = read-out: Vascular endothelial growth factor receptor 2 (Homo sapiens) (UniProt P35968); test: BSK_4H_VEGFRII: BioMAP Diversity Plus: 4H Assay for Vascular endothelial growth factor receptor 2 (VEGFR2) Biomarker Activity (AID 2283031); settings: primary human endothelial cells (HUVEC); actives raise or lower the signal;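 on AC50: cell-surface VEGFR2 protein level quantified by ELISA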
Procedure, shortened: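 ELISA read-out of VEGFRII in primary human umbilical vein endothelium, taken 24 h after chemical treatment. Responses are expressed relative to DMSO, with bidirectional fitting.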

[3] = read-out: Human Leukocyte Antigen - DR isotype (HLADR), HLA-DRA (gene 3122); test: BSK_BE3C_HLADR: BioMAP Diversity Plus: BE3C Assay for Human Leukocyte Antigen - DR isotype (HLADR) Biomarker Activity (AID 2283032); settings: primary human bronchial epithelial cells; actives raise or lower the signal
Procedure, shortened: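 Signal came from an ELISA for HLA-DR in human bronchial epithelial primary cells harvested 24 h after treatment; gain- and loss-of-signal fitting used DMSO controls as reference.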

[4] = read-out: Vascular cell adhesion molecule 1 (VCAM1), VCAM1 (gene 7412); test: BSK_4H_VCAM1: BioMAP Diversity Plus: 4H Assay for Vascular cell adhesion molecule 1 (VCAM1) Biomarker Activity (AID 2283033); settings: primary human endothelial cells (HUVEC); actives raise or lower the signal
Procedure, shortened: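 Endpoint derived from bidirectional fitting against DMSO controls of VCAM-1 ELISA signal in umbilical vein endothelial cells sampled at 24 h following treatment.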

[5] = read-out: Interferon-gamma inducible Protein 10 (IP10), CXCL10 (gene 3627); test: BSK_BE3C_IP10: BioMAP Diversity Plus: BE3C Assay for Interferon-gamma inducible Protein 10 (IP10) Biomarker Activity (AID 2283034); settings: primary human bronchial epithelial cells; actives raise or lower the signal
Procedure, shortened: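 Using primary human bronchial epithelial cultures, the assay captures IP-10 by ELISA one day (24 h) after exposure. Parallel SRB staining of total protein flags overt cytotoxicity. Fits run bidirectionally relative to DMSO.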

[6] = read-out: Monokine induced gamma interferon (MIG), CXCL9 (gene 4283); test: BSK_BE3C_MIG: BioMAP Diversity Plus: BE3C Assay for Monokine induced gamma interferon (MIG) Biomarker Activity (AID 2283035); settings: primary human bronchial epithelial cells; actives raise or lower the signal
Procedure, shortened: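 Primary human bronchial epithelial cells treated for 24 h; MIG levels measured by ELISA, fitted bidirectionally versus DMSO. Parallel SRB total-protein staining assessed cytotoxicity.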

[7] = read-out: Plasminogen activator inhibitor-1 (PAI1), SERPINE1 (gene 5054); test: BSK_BE3C_PAI1: BioMAP Diversity Plus: BE3C Assay for Plasminogen activator inhibitor-1 (PAI1) Biomarker Activity (AID 2283037); settings: primary human bronchial epithelial cells; actives raise or lower the signal
Procedure, shortened: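 PAI-1 biomarker levels in treated human bronchial epithelial cells are determined by ELISA at 24 h. Both increases and decreases relative to DMSO are fitted.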

[8] = read-out: urokinase plasminogen activator (uPA), PLAU (gene 5328); test: BSK_BE3C_uPA: BioMAP Diversity Plus: BE3C Assay for urokinase plasminogen activator (uPA) Biomarker Activity (AID 2283038); settings: primary human bronchial epithelial cells; actives raise or lower the signal
Procedure, shortened: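 Bronchial epithelial cells (human, primary); chemical 24 h; uPA by ELISA; bidirectional fit vs DMSO. SRB (0.1%, after 10% TCA fixation, 560 nm) in parallel cultures for cytotoxicity.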

[9] = read-out: Urokinase-type plasminogen activator receptor (uPAR), PLAUR (gene 5329); test: BSK_BE3C_uPAR: BioMAP Diversity Plus: BE3C Assay for Urokinase-type plasminogen activator receptor (uPAR) Biomarker Activity (AID 2283039); settings: primary human bronchial epithelial cells; actives raise or lower the signal
Procedure, shortened: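 A uPAR ELISA serves as the readout, taken 24 h after treating primary human bronchial epithelial cells. Responses in either direction are fitted against DMSO, which defines baseline activity.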

[10] = read-out: Interleukin-6 (IL6), IL6 (gene 3569); test: BSK_CASM3C_IL6: BioMAP Diversity Plus: CASM3C Assay for Interleukin-6 (IL6) Biomarker Activity for (AID 2283040); settings: primary human coronary artery smooth muscle cells; actives raise or lower the signal
[11] = read-out: Tissue plasminogen activator (tPA), PLAT (gene 5327); test: BSK_BE3C_tPA: BioMAP Diversity Plus: BE3C Assay for Tissue plasminogen activator (tPA) Biomarker Activity (AID 2283041); settings: primary human bronchial epithelial cells; actives raise or lower the signal
Procedure, shortened: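 Bidirectional curve fitting relative to DMSO defined activity, with tPA detected by ELISA in chemically treated human bronchial epithelial primary cells at 24 hours.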

[12] = read-out: Interleukin-8 (IL8), CXCL8 (gene 3576); test: BSK_CASM3C_IL8: BioMAP Diversity Plus: CASM3C Assay for Interleukin-8 (IL8) Biomarker Activity (AID 2283042); settings: primary human coronary artery smooth muscle cells; actives raise or lower the signal;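 further: IL-8 protein level quantified by ELISA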
[13] = read-out: Human Leukocyte Antigen - DR isotype (HLADR), HLA-DRA (gene 3122); test: BSK_CASM3C_HLADR: BioMAP Diversity Plus: CASM3C Assay for Human Leukocyte Antigen - DR isotype (HLADR) Biomarker Activity (AID 2283043); settings: primary human coronary artery smooth muscle cells; actives raise or lower the signal;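 further: cell-surface HLA-DR protein level quantified by ELISA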
[14] = read-out: Macrophage colony-stimulating factor (MCSF), CSF1 (gene 1435); test: BSK_CASM3C_MCSF: BioMAP Diversity Plus: CASM3C Assay for Macrophage colony-stimulating factor (MCSF) Biomarker Activity (AID 2283044); settings: primary human coronary artery smooth muscle cells; actives raise or lower the signal;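 further: M-CSF protein amount quantified by ELISA after 24 h exposure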
[15] = read-out: Low-density lipoprotein receptor (LDLR), LDLR (gene 3949); test: BSK_CASM3C_LDLR: BioMAP Diversity Plus: CASM3C Assay for Low-density lipoprotein receptor (LDLR) Biomarker Activity (AID 2283045); settings: primary human coronary artery smooth muscle cells; actives raise or lower the signal;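 further: LDLR protein level on the cell surface quantified by ELISA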
[16] = read-out: Monocyte Chemoattractant Protein-1 (MCP1), CCL2 (gene 6347); test: BSK_CASM3C_MCP1: BioMAP Diversity Plus: CASM3C Assay for Monocyte Chemoattractant Protein-1 (MCP1) Biomarker Activity (AID 2283046); settings: primary human coronary artery smooth muscle cells; actives raise or lower the signal;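 further: MCP-1 level quantified by ELISA 24 h after dosing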
[17] = BSK_CASM3C_Proliferation: Cell Proliferation Assessment in the BioMAP Diversity Plus: CASM3C Assay (AID 2283047); settings: primary human coronary artery smooth muscle cells;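 further: sulforhodamine B total protein stain as relative cell number at 560 nm; sub-confluent cells exposed 48 h before staining; fitted both ways against DMSO so gain or loss of cell number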
[18] = read-out: Monokine induced gamma interferon (MIG), CXCL9 (gene 4283); test: BSK_CASM3C_MIG: BioMAP Diversity Plus: CASM3C Assay for Monokine induced gamma interferon (MIG) Biomarker Activity (AID 2283048); settings: primary human coronary artery smooth muscle cells; actives raise or lower the signal
[19] = read-out: serum amyloid A (SAA), SAA1 (gene 6288); test: BSK_CASM3C_SAA: BioMAP Diversity Plus: CASM3C Assay for serum amyloid A (SAA) Biomarker Activity (AID 2283049); settings: primary human coronary artery smooth muscle cells; actives raise or lower the signal;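 further: SAA protein level quantified by ELISA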
[20] = read-out: Transforming growth factor beta 1 (TGFb1), TGFB1 (gene 7040); test: BSK_BE3C_TGFb1: BioMAP Diversity Plus: BE3C Assay for Transforming growth factor beta 1 (TGFb1) Biomarker Activity (AID 2283036;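 further: TGF-b1 protein level measured by ELISA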); settings: primary human bronchial epithelial cells; actives raise or lower the signal
Procedure, shortened: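 In this human primary bronchial epithelial system, an ELISA quantified TGF-b1 one day after dosing. Endpoint changes in either direction were fitted relative to DMSO.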

Measured: AC50

NC(=O)C(F)(F)C(F)(F)C(F)(F)C(F)(F)C(N)=O
not listed: [20]
inactive: all other assays above

CCN=C1C=CC(=C(c2ccc(N(CC)CC)cc2)c2ccc(N(CC)CC)cc2)c2ccccc21
inactive: [2] | [8] | [10] | [12] | [15]
active: [1] 4.99 µM and 2.26 µM | [3] 1.85 µM and 1.69 µM | [4] 2.13 µM and 2.05 µM | [5] 2.46 µM and 2.22 µM | [6] 2.48 µM and 2.92 µM | [7] 716 nM and 210 nM | [8] 2.03 µM | [9] 1.93 µM and 1.74 µM | [11] 1.54 µM and 976 nM | [13] 4.2 µM and 3.11 µM | [14] 5.89 µM and 2.3 µM | [16] 4.84 µM and 4.54 µM | [17] 1.09 µM and 1.31 µM | [18] 5.1 µM and 5.25 µM | [19] 371 nM and 1.07 µM

CC(C)(C)c1cc(CCC(=O)NCCCCCCNC(=O)CCc2cc(C(C)(C)C)c(O)c(C(C)(C)C)c2)cc(C(C)(C)C)c1O
active: [5] 121 nM | [16] 824 nM
not listed: [6]
inactive: all other assays above

FC(F)(F)C(F)(F)C(F)(F)C(F)(F)C(F)(F)C(F)(F)C(F)(F)CCI
not listed: [6] | [20]
inactive: all other assays above

OC(O)C(F)(F)C(F)(F)F
not listed: [6] | [20]
inactive: all other assays above

C[C@]12CC[C@H]3C(=CCc4cc(O)ccc43)[C@@H]1CCC2=O
active: [5] 6480 nM | [15] 14.3 µM
not listed: [6]
inactive: all other assays above

OCCCC(F)(F)C(F)(F)C(F)(F)C(F)(F)C(F)(F)C(F)(F)C(F)(F)C(F)(F)F
active: [1] 31 µM and 43.6 µM | [2] 53.5 µM and 36.8 µM | [3] 44.6 µM and 49.9 µM | [4] 31.2 µM and 45.1 µM | [5] 32.3 µM and 37.7 µM | [7] 37.8 µM and 30.3 µM | [8] 55.2 µM | [9] 49.4 µM and 54.6 µM | [11] 49.7 µM and 47.2 µM | [12] 38.9 µM and 35.8 µM | [13] 50.3 µM and 50.6 µM | [14] 29.1 µM and 35.6 µM | [15] 43.9 µM and 45.4 µM | [16] 41.6 µM and 42.8 µM | [17] 21 µM and 39.5 µM | [18] 46.8 µM and 44.5 µM | [19] 45.1 µM and 40.2 µM
inactive: [10]

NCC(F)(F)C(F)(F)C(F)(F)C(F)(F)C(F)(F)C(F)(F)F
not listed: [6] | [20]
inactive: all other assays above

O=C(O)C(F)(F)C(F)(F)C(F)(F)OC(F)(C(F)(F)F)C(F)(F)F
not listed: [6] | [20]
inactive: all other assays above

OCC(O)CC(F)(F)C(F)(F)C(F)(F)C(F)(F)F (stereo not drawn)
not listed: [6] | [20]
inactive: all other assays above

OCC(F)(F)C(F)(F)C(F)(F)C(F)(F)C(F)(F)C(F)(F)C(F)(F)C(F)(F)CO
active: [3] 30 µM and 31.7 µM | [4] 30 µM and 24.8 µM | [5] 38 µM and 30.8 µM | [7] 37.4 µM and 30 µM | [9] 43.7 µM and 40.9 µM | [17] 49.9 µM and 45.4 µM
not listed: [6] | [20]
inactive: all other assays above
